Over roughly 110,000 compounds, “z-score” has its median near -0.1; the highest 2% begin near 2. The list comes from a sample in which the highest values are over-represented; it also holds similar structures and randomly drawn compounds. Activity calls are given as the source filed them.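 How the source made its calls: active means z-score in the third read window above 3 or below -3; inactive means the rest.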

The results in this text go back to PubChem BioAssay AID488969 (Vanderbilt High Throughput Screening Facility, 2010).

In the experiment the target is Metabotropic glutamate receptor 8 (Rattus norvegicus) (UniProt P70579). As to the kind of experiment: rat mGluR8 modulators via GIRK flux, primary screen, cell-based, thallium flux, HTS (AID 488969). Conditions: HEK293 rat mGluR8, GIRK (G protein-gated inwardly rectifying potassium channel) thallium flux, FluoZin2; at 10 µM; stronger effect = higher value; submaximal glutamate (EC20) added with thallium.
Metabotropic glutamate receptor 8 (Rattus norvegicus), sequence (P70579 whole entry, looked up): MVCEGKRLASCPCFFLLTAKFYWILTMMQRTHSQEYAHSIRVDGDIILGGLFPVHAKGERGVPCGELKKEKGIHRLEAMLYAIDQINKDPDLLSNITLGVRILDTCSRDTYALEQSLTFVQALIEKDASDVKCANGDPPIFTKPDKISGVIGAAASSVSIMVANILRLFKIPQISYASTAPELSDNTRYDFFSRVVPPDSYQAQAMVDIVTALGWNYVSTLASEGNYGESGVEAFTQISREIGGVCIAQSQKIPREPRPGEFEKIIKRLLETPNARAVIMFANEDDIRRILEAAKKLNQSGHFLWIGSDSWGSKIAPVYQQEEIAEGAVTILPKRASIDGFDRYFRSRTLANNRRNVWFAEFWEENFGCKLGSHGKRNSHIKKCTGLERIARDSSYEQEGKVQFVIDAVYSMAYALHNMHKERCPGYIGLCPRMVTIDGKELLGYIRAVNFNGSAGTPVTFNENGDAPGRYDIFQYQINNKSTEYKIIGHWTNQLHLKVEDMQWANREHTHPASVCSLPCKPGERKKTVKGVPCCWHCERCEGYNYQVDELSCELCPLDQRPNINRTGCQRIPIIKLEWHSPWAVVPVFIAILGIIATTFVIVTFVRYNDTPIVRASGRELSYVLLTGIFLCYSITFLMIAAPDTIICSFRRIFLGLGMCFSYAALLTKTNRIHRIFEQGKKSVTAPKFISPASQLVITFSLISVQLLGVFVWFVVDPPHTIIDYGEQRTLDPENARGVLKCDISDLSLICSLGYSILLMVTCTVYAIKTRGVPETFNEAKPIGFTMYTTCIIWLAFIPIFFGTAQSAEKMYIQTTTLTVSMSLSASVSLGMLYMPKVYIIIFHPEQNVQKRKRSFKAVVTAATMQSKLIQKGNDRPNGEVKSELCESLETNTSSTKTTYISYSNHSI
`O=C(NN=C1C2CC3CC(C2)CC1C3)c1cc(Cl)ccc1O` had a z-score of 0.0729.
The figure for `CCC(=O)Nc1cccc(NC(=S)NC(=O)c2cccc(C)c2)c1` is 0.23; for `Cc1ccc(S(=O)(=O)N2CCCC2C(=O)O)cc1` (stereo not drawn) it is 0.451.
Compound `Cc1cccc(OCC(=O)Nc2ccccc2N2CCCCC2)c1` registered a z-score of 0.378.
On to `CCC(=O)c1c[nH]c(C(=O)NCCCN2CCOCC2)c1`, for which the z-score was -0.121.
The compound `O=C(CCCn1c(=S)[nH]c2ccccc2c1=O)NC1CCCCC1` displayed a z-score of 0.0447.
Regarding `COc1ccc(Cn2c(=S)[nH]c3ccsc3c2=O)cc1`, the z-score was 3.86 (active).
For the compound `CC1CCCCN1CCCNC(=O)c1ccc2c(=O)n(CCc3ccccc3)c(=O)[nH]c2c1` (stereo not drawn), the z-score worked out at 2.93.
Turning to `Cc1ccc(NC(=O)COC(=O)CCC(=O)c2ccc(Cl)cc2)cc1S(=O)(=O)N(C)C`, the z-score was 3.92 (active).
`O=C(Cc1ccc(Cl)cc1)Nc1ccc(N2CCN(C(=O)c3ccco3)CC2)c(Cl)c1` had a z-score of 2.13.
The figure for `CC(C)N1CC(C(=O)Nc2ccc(Br)c(Cl)c2)CC1=O` (stereo not drawn) is 0.0942; for `CCOc1ccc2[nH]c(=O)c(C(c3nnnn3C3CCCCC3)N3CCN(CC)CC3)cc2c1` (stereo not drawn) it is 0.408.
On to `CCN1CCN(Cc2cccc(Oc3ccc(Cl)cc3)c2)CC1`, for which the z-score was 0.924.
Regarding `O=C(Nc1ccccc1)C(c1ccccc1)C1CCCC1` (stereo not drawn), the z-score is -0.474.
The figure for `O=S(=O)(/N=C(/Nc1ccc(F)c(F)c1F)c1ccccc1)c1ccccc1` is -0.125.
Turning to `Cc1ccc(NC(=S)N/N=C/c2c(C)nn(-c3ccccc3)c2N2CCCC2)cc1`, the z-score turned out to be 0.376.
Turning to `O=C(NCC(=O)N(Cc1ccccc1)C(C(=O)NC1CCCC1)c1cccnc1)c1ccco1` (stereo not drawn), the z-score was determined as -0.0981.
The figure for `O=C(c1ccccc1)c1ccc(OCC(O)CN2CCN(S(=O)(=O)N3CCCCC3)CC2)cc1` (stereo not drawn) is 0.198; for `CCN(CC(=O)Nc1ccc(OC)c(OC)c1)S(=O)(=O)c1ccc(C)cc1` it is 0.404; for `Cc1cc(C)n(-c2ccc(C)c(Cl)c2)n1` it is -0.078.
`Cc1ccc(C)c(Oc2ncnc(N)c2[N+](=O)[O-])c1` came in with a z-score of 0.623.
The figure for `O=C(O)C1CCN(C(=O)c2ccccc2Cl)CC1` is -0.551; for `CCc1cc2c(NCc3ccco3)ncnc2s1` it is -0.444.
Turning to `CC1=NN(c2ccc(C)cc2)C(=O)/C1=C\c1ccc(Br)s1`, the z-score is -0.327.
As to `COc1cc(/C=N/NC(=O)COc2ccc(Cl)cc2)ccc1OS(=O)(=O)c1ccc(C)cc1`, the z-score worked out at -0.0849.
`CCOC(=O)c1ccc(Nc2ncnc3nc[nH]c23)cc1` had a z-score of -0.0179.
With `O=C(c1cnccn1)N(c1ccccc1)C1(C(=O)NC2CCCC2)CCCCC1` the figure was 0.00523; with `CCOc1ccc(NC(=O)NC23CC4CC(CC(C4)C2)C3)cc1`, 4.76 (active).
On to `O=C(C1CC(c2ccc(F)cc2)=NO1)N1CCCCC1` (stereo not drawn), for which the z-score is -0.0299.
Take `CSc1ccc(/C=N/NC(=O)CN2CCN(Cc3ccccc3)CC2)cc1`: the z-score turned out to be -0.0744.
As for `O=C(Nc1nnc(-c2ccccc2Cl)o1)c1nc2ccccc2s1`, the z-score was 1.61.
Regarding `O=C(NCCN1CCOCC1)c1cc(Sc2ccccc2Cl)nc2ccccc12`, the z-score came out at -1.39.
As for `CCN(CC)CCCn1c(=S)[nH]c2cc(OC)c(OC)cc2c1=O`, the z-score is -0.0622.
The compound `CC(C)(C)NCCOc1ccc(Br)cc1` gave a z-score of -0.0295.
With `O=C(COc1ccc(Cl)cc1)Nc1c(-c2cccs2)nc2ccccn12` the figure was -0.182; with `CC(C)CC(=O)NC(=S)Nc1nc(-c2cccc3ccccc23)cs1`, 2.97.
With `CCCc1nn(C(=O)c2ccccc2)c2c1C(=O)CC(C)(C)C2` the figure was 0.0989; with `CC1CC(C)CN(CC(=O)Nc2ccc3c(c2)OCCO3)C1` (stereo not drawn), -0.603; with `COc1ccc(NC(=O)CSc2nc3ncccc3[nH]2)cc1OC`, -0.426.
In turn, `Cn1ccnc1SCC(=O)c1cc2ccccc2o1` registered a z-score of 0.608.
The compound `CC1=C(C(=O)Nc2cc(C)ccc2C)C(c2cccs2)NC(=S)N1` (stereo not drawn) showed a z-score of -0.0019.
As for `Cc1ccc(NC(=O)CSC(N)=O)cc1Cl`, the z-score is 5.44 (active).
In turn, `Cc1ccc(S(=O)(=O)NC(CC(=O)N2CCc3ccccc32)c2ccco2)cc1` (stereo not drawn) yielded a z-score of -0.465.
In the case of `Cc1ccccc1OC(=O)n1c(=S)oc2cc(Cl)ccc21`, the z-score was 1.42.
In turn, `CCNC(=O)COC(=O)C1C(C(=O)OCC)=C(C)NC(C)=C1C(=O)OCC` showed a z-score of -0.145.
With `O=C1Nc2ccccc2C12OCC1(CO2)COC2(OC1)C(=O)Nc1ccccc12` (stereo not drawn), the z-score was 3.45 (active).
Regarding `CCOC(=O)c1c(C)oc2ccc(OCC(=O)C(C)(C)C)cc12`, the z-score is -1.03.
For the compound `Cn1nc(C(F)(F)F)c2cc(NC(=O)OCc3ccc(F)cc3)sc21`, the z-score was 9.32 (active).
In the case of `CCn1c(C)c(C2=CCN(S(=O)(=O)c3ccc(C)cc3)CC2)c2ccccc21`, the z-score is 0.0891.
`CN1CCN(CC(O)COCc2ccc3c(c2)OCO3)CC1` (stereo not drawn) registered a z-score of 0.1.
The figure for `Cc1cccc(C)c1NC(=O)C(c1cccc([N+](=O)[O-])c1)N(C)C(=O)c1ccccn1` (stereo not drawn) is -0.125; for `CCS/C(N)=N/N=C/c1cc(C)ccc1O` it is -0.389.
In turn, `CCOc1ccc(N2C(=O)/C(=C/c3cccs3)N(CC(=O)OC)C2=S)cc1` had a z-score of -0.17.
Regarding `COc1ccccc1OCCOc1ccc(C(=O)c2ccccc2)cc1`, the z-score is 1.04.
For `CCOC(=O)/C(C#N)=C/C1=C(N2CCCC2)CC(C)(C)OC1`, the z-score is 2.75.
Consider `Cc1cc(C)nc(SCc2nnc(SCC(=O)Nc3nccs3)n2C)n1`, for which the z-score is 0.465.
Take `CC(NC(=O)Cc1cccs1)C(c1cccs1)N1CCOCC1` (stereo not drawn): the z-score is -0.108.
With `COc1cccc(N2CCN(Cc3nc(N)nc(Nc4ccccc4OC)n3)CC2)c1` the figure was -0.203.
For the compound `CC1(C)CC(=S)Nc2ccccc2S1`, the z-score is 7.97 (active).
The figure for `Cc1cccc(Cn2c(C(C)O)nc3ccccc32)c1` (stereo not drawn) is -0.101.
Take `COc1ccc(C(=O)N2CCN(C3CCCCC3)CC2)c(OC)c1`: the z-score was -0.579.
Turning to `Cc1c(C(=O)N/N=C/C(C)C)[nH]c2c([N+](=O)[O-])cccc12`, the z-score was -0.722.
Regarding `C#CCn1cc(/C=N/NC(=O)c2cc3ccccc3o2)c2ccccc21`, the z-score is -0.24.
On to `Cn1nc(Oc2nc(N3CCOCC3)nc(N3CCOCC3)n2)ccc1=O`, for which the z-score worked out at 0.165.
With `O=C1CC(C(F)(F)C(F)(F)C(F)(F)C(F)(F)F)=Nc2ccccc2N1` the figure was -0.248; with `CCNC(=S)Nc1ccc(Oc2ccccc2)cc1`, 0.818.
The compound `COc1cc(NS(=O)(=O)c2cc(C)ccc2OC)c(OC)cc1Cl` had a z-score of 0.494.
With `Fc1ccc2[nH]c3c(NCCN4CCOCC4)ncnc3c2c1` the figure was 0.07; with `O=C(O)CCCCCNc1nc(=S)[nH]c2ccccc12`, 0.209.
Consider `Cc1ccc(CSc2nc3ncccc3[nH]2)cc1`, for which the z-score is 1.17.
Regarding `O=C(NC(=S)N1CCN(c2ccc([N+](=O)[O-])cc2)CC1)c1ccc(F)cc1`, the z-score was 9.01 (active).
With `COc1ccc(C(C(=O)NC(C)(C)C)N(CC2CCCO2)C(=O)CCC(=O)Nc2cc(C)on2)cc1` (stereo not drawn) the figure was -0.202; with `O=C(CN1CCOCCOCCOCCOCC1)Nc1ccccc1`, 0.356.
The compound `Cc1nc2ccccc2c(=O)n1/N=C/c1ccc(O)cc1` returned a z-score of 0.481.
As for `CN(C)/C=C/C(=O)/C=C/c1cn(-c2ncc(C(F)(F)F)cc2Cl)c2ccccc12`, the z-score is 5.57 (active).
Regarding `CCC(Sc1ncnc2sc(C)c(C)c12)C(=O)OC` (stereo not drawn), the z-score was -0.469.
As to `Cc1sc(NC(=O)c2cc(-c3ccc(Cl)cc3)nc3ccccc23)c(C(N)=O)c1C`, the z-score amounted to -0.126.
`Clc1ccc(-c2nnc3n2CCCS3)cc1`: the z-score was 0.105.
As for `CCS(=O)(=O)c1nc2ccccc2n1CC(=O)N1CCOCC1`, the z-score turned out to be 0.0592.
The compound `Cc1cc(Nc2cccc([N+](=O)[O-])c2)n2c(nc3ccccc32)c1C#N` showed a z-score of 0.0405.
With `CCOC(=O)CSc1cccc2cccnc12` the figure was 4.08 (active); with `CS(=O)(=O)Nc1ccc(-c2n[nH]c(=S)n2-c2ccccc2)cc1`, 0.118; with `FC(F)(F)c1ccc(CSc2nccn2-c2ccccc2)cc1`, 0.167.
The figure for `CC1(C)CC(=O)c2cc(C(=O)NCc3ccco3)c(=O)n(-c3ccc(Cl)cc3)c2C1` is -0.635; for `CCc1ccc(C2NC(C(=O)O)CS2)cc1` (stereo not drawn) it is -0.258.
Take `COc1cc2c(cc1NC(=O)COc1ccccc1OC)oc1ccccc12`: the z-score was 5.54 (active).
As for `CCOC(=O)C1CCCN(C(=O)CSCc2ccccc2)C1` (stereo not drawn), the z-score was -1.22.
In the case of `CCc1cccc(NC(=O)CCSCCC(=O)Nc2cccc(CC)c2)c1`, the z-score is 3.02 (active).
Turning to `C=CCn1c(COc2ccc(Cl)cc2)nnc1SCC(=O)N/N=C/c1cccc(O)c1`, the z-score was -0.279.
For `CCOc1cc(C2NN=C(c3ccccc3)S2)ccc1OCc1ccccc1Cl` (stereo not drawn), the z-score is 0.78.
On to `Cc1ccccc1C(=O)Nc1ccc2nc3n(c(=O)c2c1)CCC3`, for which the z-score is 3.87 (active).
For the compound `CN1CCN(CCC(=O)Nc2ccc3c(c2)OCO3)CC1`, the z-score was 0.213.
For the compound `Cc1cccc(N2C(=O)CC(Sc3nc(-c4ccccc4)c4cc(Cl)ccc4n3)C2=O)c1` (stereo not drawn), the z-score was found to be -0.887.
The compound `Fc1ccc(NC(=S)NCCc2ccccc2)c(F)c1F` displayed a z-score of 2.71.
As for `O=C(NC(=S)N1CCN(Cc2ccc3c(c2)OCO3)CC1)c1ccc(Cl)cc1`, the z-score was 15.2 (active).
`COc1ccc(-c2csc(Nc3ccc(S(N)(=O)=O)cc3)n2)cc1`: the z-score was found to be -0.213.
`Cc1ccc(C)c(S(=O)(=O)N2C(=S)NC(=O)C2C(C)C)c1` (stereo not drawn): the z-score was 0.0469.
`CCOC(=O)c1cc2c(ccn2C)n1CC(=O)N(Cc1ccccc1)c1ccc(F)cc1` showed a z-score of 1.2.
For the compound `Cc1ccccc1Cn1c(=N)n(CC(O)c2ccco2)c2ccccc21` (stereo not drawn), the z-score is 3.34 (active).
`O=C(CC12CC3CC(CC(C3)C1)C2)NCC(=O)N1CCCC1`: the z-score is 0.463.
The compound `CCOc1ccc(CNC(=O)CCn2c(=O)oc3ccccc32)cc1OC` had a z-score of 0.903.
As to `Nc1ccccc1NC(=O)c1ccccc1N`, the z-score stood at 0.194.
With `CCCC1CC(CSC(=N)N)OC1=O` (stereo not drawn) the figure was -0.478.
With `Cn1c(=O)[nH]c(=O)c2c1nc(NC1CCCCC1)n2Cc1ccccc1` the figure was 0.331.
With `CCCCn1c(SCC(=O)NCc2ccco2)nc2c(sc3ccccc32)c1=O` the figure was -0.00992; with `Cc1ccc(CNC(=O)C(Cc2ccccc2)NS(=O)(=O)c2ccc3c(c2)CCC(=O)N3)cc1` (stereo not drawn), 0.0976; with `O=C(CSCc1ccccc1)N=Nc1c(O)[nH]c2ccccc12`, 6.08 (active).
As to `CC(=O)Nc1nc2ccc(C(=O)NC3CCCCC3)cc2s1`, the z-score worked out at -0.32.
